# Pf apPOL block: Pf-apPOL DNA polymerase inhibition; Recombinant Pf-apPOL, molecular beacon fluorescence, 1.5 h; inhibition, % at 10 µM; hit rate 0.25% among 210,000; AID 1794808
# mHTT CaM bind: mHTT-calmodulin interaction abrogation; AlphaScreen His-mHTT/GST-CaM binding, luminescence; P42858; hit rate 3.6% among 190,000; inhibition, % at 15 µM;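 further: 0% = both proteins with DMSO and 100% = one protein alone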
# * = called active by the depositor; . = no result given; ! = a repeat was not active. Hits are enriched below; roughly 3.5% of the tested compounds scored in any of these assays. No stated cut-off is given here; in the data, active means inhibition above about 50%; inactive means the rest.
SMILES,Pf apPOL block,mHTT CaM bind
Cc1ccc(CNS(=O)(=O)c2ccc(F)c(C(=O)Nc3cccc(F)c3)c2)cc1,-3.3,1.0
COc1ccc(NC(=O)c2cccc(-c3nc4cccnc4n3C)c2)cc1,1.6,15.2
O=c1c2cccc3c2c(nn1Cc1ccccc1Cl)-c1ccccc1-3,-2.7,-14.0
Cc1oc(C(=O)O)cc1COc1ccc2c(C)c(C)c(=O)oc2c1C,-5.8,8.0
Cc1ccc(NC(=O)Cn2ccc3c(=O)[nH]ccc32)c(C)c1,21.3,-4.0
Cc1nn(C)c(C)c1CCCN(C)C(=O)c1ccc(N2CCNC(c3ccccc3)C2)nc1 (centres undefined),1.6,32.3
CCCSc1nnc2c(n1)OC(c1cc(OC)c(O)c(OC)c1)Nc1ccccc1-2 (centres undefined),-0.2,-7.0
Cc1sc2cc(C(=O)N3CCCCC3)[nH]c2c1CN1CCOCC1,3.7,31.1
COCc1noc(C2CCCCN2C(=O)Cc2c(C)noc2C)n1 (centres undefined),-0.5,-1.6
CCCC1c2cccn2CCN1C(=O)Nc1cccc(F)c1 (centres undefined),-12.9,25.7
COc1ccc(NS(=O)(=O)c2ccc(NS(=O)(=O)c3ccc(OC)cc3)cc2)cc1,-5.8,3.8
COc1ccc(N(CC(=O)Nc2cccc(Br)c2)S(C)(=O)=O)c(OC)c1,-15.5,31.9
CCOc1ccccc1Nc1nc(-c2ccccn2)cs1,-3.1,37.0
Cn1c(=O)c2c(nc(N3CCCCCC3)n2CCSc2ncccn2)n(C)c1=O,1.9,1.0
O=C1C=CC(=NS(=O)(=O)c2ccc(F)cc2)C=C1,-8.8,50.0*
O=C1OC(c2ccccc2F)=N/C1=C/c1ccc2c(c1)OCO2,2.1,3.0
COCCNC(=O)C1CCN(Cc2cc3ccccc3n2Cc2ccccc2Cl)CC1,-0.4,83.4*
Oc1ccc(Nc2nc(-c3ccccc3)cs2)cc1,-8.1,79.1*
CN1C(=S)NC(C)(C)CC1(C)O (centres undefined),.,-6.4
O=S1(=O)N[C@H](Cc2ccccc2)COc2cccc(N3CCN(Cc4ccccc4F)CC3)c21,-5.7,62.3*
CC(=O)N1CCN(c2nc3c(s2)CC(C(=O)NCc2ccc(C)cc2)CC3)CC1 (centres undefined),1.4,18.1
CCc1ccc(N2N=C(C)/C(=C\c3ccc(N(C)C)cc3)C2=O)cc1,-1.2,70.0*
Cn1nc(-c2ccccc2)cc1NC(=O)CN1C(=O)c2ccccc2S1(=O)=O,-1.2,.
O=C(CS(=O)(=O)c1cccc2nsnc12)Nc1cccc(F)c1,-5.8,0.0
O=C(CSc1nc2c(c(=O)n1-c1ccc(Cl)cc1)SCC2)Nc1ccccc1F,5.2,18.0
SMILES,Pf apPOL block,mHTT CaM bind
COc1ccc(C2CC(C3C(=O)c4ccccc4C3=O)=NN2)cc1 (centres undefined),-1.2,100.0*
COc1ccc(C(NC(=O)c2ccccc2)c2ccc3cccnc3c2O)cc1 (centres undefined),3.4,100.0*
Cc1ccc(C)c(S(=O)(=O)N2CCCC(C)(C(=O)NCc3ccc(F)cc3)C2)c1 (centres undefined),-1.5,60.6*
COc1cc(/C=C2/C(=O)N(c3ccccc3)N=C2C)cc(OC)c1O,-5.4,52.0*
CCOc1cc2c(cc1OCC)C1C(C(=O)Nc3cc(C)ccn3)c3ccccc3C(=O)N1CC2 (centres undefined),-2.7,51.0*
Cc1ccc(S(=O)(=O)N2CCC(=O)N([C@H](COCc3cccc(C)c3)C(C)C)CC2)cc1,-3.9,-9.0
Cc1cccc(NC(=O)CSc2cn(CCNC(=O)c3ccc(F)cc3)c3ccccc23)c1,-6.1,40.0
C#CCSc1nc2ccccc2c(=O)n1C1CCCC1,-2.5,-9.5
Cc1ccccc1OCC(=O)N1CCN(C2=CC3=NC(C)CN3C=N2)CC1 (centres undefined),-6.2,90.6*
O=C(Cc1c[nH]c2ccccc12)N(CC1CCCO1)C1(C(=O)NC2CCCC2)CCCCC1 (centres undefined),-6.8,67.0*
CCCCN1C(=O)CN(C2CCCCC2)C(=O)C1c1ccc(OCCC)c(OC)c1 (centres undefined),-9.5,53.0*
O=[N+]([O-])c1cc2c(cc1C=Nc1ccc(Cl)c(Cl)c1)OCO2,2.6,41.0
COc1ccccc1C(=O)Nc1cc(Br)cc2cccnc12,8.9,19.0
Cc1ccc(C(c2ccc(C)o2)c2cc(Br)cc([N+](=O)[O-])c2O)o1,3.9,42.0
CCOc1ccccc1CN1CCc2nc(Nc3ccc(OC)cc3OC)ncc2C1,-6.2,55.1*
COc1ccc(Br)cc1C1C(C(=O)Nc2ccc(Cl)cc2)=C(C)Nc2ncnn21 (centres undefined),-3.3,60.0*
COc1cc(Br)c(Br)cc1N,.,-10.6
Cc1ccc(CNC(=O)c2cccc(CN3C(=O)C4CCCN4C(=O)c4ccccc43)c2)o1 (centres undefined),-2.4,7.8
COc1cc(C=Nc2ccc(Nc3ccccc3)cc2)cc(OC)c1OC,-2.3,76.0*
CC(=O)N1CCc2cc(Br)cc(S(=O)(=O)CCC(=O)N3CCC(C)CC3)c21,5.5,-4.0
COC(=O)Nc1ccc(S(=O)(=O)NC(C)=O)cc1,-0.1,3.4
COc1ccc(/C=C2\C=C(c3ccccc3)N(c3ccc(C(=O)O)cc3)C2=O)cc1,-0.1,33.0
O=C1/C(=C/c2c[nH]c3ccccc23)CC/C1=C\c1c[nH]c2ccccc12,-3.3,98.0*
Cc1ccc(CNc2ccc3c(c2)ncn3C)cc1,-6.7,25.0
COc1ccc(-c2ccc3nc(N4CCC(C(=O)NC(C)C)CC4)sc3n2)cc1,-4.6,14.0
SMILES,Pf apPOL block,mHTT CaM bind
COc1ccccc1CC(=O)N1CCN(C2=CC3=NCC(C)N3C=N2)CC1 (centres undefined),-4.3,14.8
O=C(c1cccs1)N1CCCC(c2ccnc(Nc3ccccc3F)n2)C1 (centres undefined),-1.2,29.7
CCOCCCNC(=O)C1CCN(c2cnn(Cc3ccccc3)c(=O)c2)CC1,-4.2,-1.7
O=C1Nc2ccc(Br)cc2/C1=C/c1ccccc1F,-1.4,31.0
O=[N+]([O-])c1cccc(-c2csc(=Nc3ccccc3)n2-c2ccccc2)c1,-10.1,.
COc1ccc(C2Oc3ccc(Cl)cc3C3CC(c4ccco4)=NN32)cc1 (centres undefined),-16.4,37.0
COc1cccc(-c2cc(C(N)=O)c3ccccc3n2)c1,4.0,2.0
COCCc1nc(C2CCCN(Cc3cccs3)C2)n[nH]1 (centres undefined),-1.9,-1.7
Nc1ccc(-c2ccc(S(=O)(=O)c3ccc(-c4ccc(N)cc4)cc3)cc2)cc1,-2.4,62.4*
O=C(Nc1ccccc1[N+](=O)[O-])c1ccc(Cl)c(S(=O)(=O)Nc2ccc(Cl)cc2)c1,-17.3,86.4*
Nc1ccc(O)c(-c2nc3ccccc3s2)c1,3.4,49.9
CCOc1ccc2nc(C)cc(Nc3ccc(N4CCOCC4)cc3)c2c1,-3.4,24.7
O=C(Nc1cccc2ccc(-n3ccnc3)nc12)c1ccsc1,-6.1,51.2*
COc1ccc(N=C2C(=O)Nc3ccc(Cl)cc32)cc1,-4.1,26.0
COc1ccc(OC)c(NC(=O)c2c(N)sc3c2CCCCC3)c1,-4.1,64.5*
CCCCC(=O)NC(c1ccccc1OC)c1cc(Cl)c2cccnc2c1O (centres undefined),-10.7,7.0
N#CCC(=O)c1ccc(Cl)cc1,1.2,13.5
Cc1c(C(=O)Nc2ccc(C(F)(F)F)cc2)sc2ncn(CC(=O)N3CCCC3)c(=O)c12,-7.7,16.0

# Compound activity deposited in PubChem by University of Kansas High Throughput Screening Laboratory.
